The values below come from the supplement of paper PMC13094657.

± gives the standard deviation of the averaged measurements.

Experiment [1] has as its system MDA-MB-231. In words: cell viability relative to vehicle unstimulated control (fraction); higher = more viable cells. The following applies: pre-treatment time: 18 h then 24 h IFNg/TNF.
Experiment [2] relates to MDA-MB-231. Put plainly: kynurenine production, fold change vs DMSO IFNg/TNF control; higher = more kynurenine produced (less inhibition). The note with it: pre-treatment time: 18 h then 24 h IFNg/TNF. The gist of the method:
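After trichloroacetic acid and p-dimethylaminobenzaldehyde treatment, supernatants were read at 492 nm, with 0–100 μM standards. These came from MDA-MB-231 cells (7 × 10^4/well, 96-well plates) pre-treated 18 h with natural products in 0.1% DMSO and then exposed 24 h to IFNγ (1 U/ml) and TNF (6.25 ng/ml) at 37°C. Values for kynurenine production are fold changes over same-plate cytokine-stimulated vehicle wells, averaged over duplicate plates in the first screening round.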
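Throughout, for cell viability relative to vehicle unstimulated control: viability of the cells left after supernatant collection, read with Deep Blue dye added for 4 h, as absorbance at 570 nm minus 600 nm.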

`CC1=CCC2CC1C2(C)C` (stereo not drawn) [(+)-α-pinene] (compound dose: 10 uM): the cell viability in experiment [1] was found to be 0.9918 ± 0.0024. The kynurenine production in experiment [2] amounted to 0.97 ± 0.036.
The matching figures for `C=C(C(=O)O)[C@@H]1CC[C@@H](C)[C@@H]2CCC(C)=C[C@@H]21` [Artemisinic acid] (compound dose: 10 uM): 1.08 ± 0.11 and 0.889 ± 0.031.
The matching figures for `COC(=O)C1=CO[C@@H](O[C@@H]2O[C@H](CO)[C@@H](O)[C@H](O)[C@H]2O)[C@@H]2C(COC(C)=O)=C[C@H](O)[C@H]12` [Daphylloside] (compound dose: 10 uM): 0.999 ± 0.062 and 0.888 ± 0.048.
The matching figures for `CC1=CCC(O)(C(C)C)CC1` (stereo not drawn) [Terpineol] (compound dose: 10 uM): 0.969 ± 0.087 and 0.885 ± 0.087.
